Measured values published in PubChem BioAssay (Tox21).
Inconclusive results are not listed. Unmarked numbers belong to inactive results. Calls of active or inactive are those of the source. Unless noted, calls come from the whole dose curve.

test: qHTS assay for small molecule agonists of the antioxidant response element (ARE) signaling pathway - cell viability counter screen (AID 743203); details: ARE-bla HepG2 viability, CellTiter-Glo luminescence, 16 h; series mostly up to 73.3 µM; viability change, negative = cytotoxic: at the top concentration; note: nearly all actives have a fitted effect of over 55% in size
Method in brief: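 ATP content via CellTiter-Glo luminescence served as the viability measure. Cells: ARE-bla HepG2, 2,000 per well. Exposure: 16 hrs, 37C/5% CO2.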
% is set by controls: 0 for no effect and ±100 for the full control effect.

Row | SMILES | outcome | viability change, negative = cytotoxic
1 | COC(=O)c1ccccc1N | inactive | 
2 | Cc1ccc(N)cc1N | inactive | 
3 | Cc1cc(Cl)ccc1O | inactive | 
4 | O=c1n(Cl)c(=O)n(Cl)c(=O)n1Cl | inactive | 
5 | OC(O)C(Cl)(Cl)Cl | inactive | 
6 | O=NN1CCCC1 | inactive | 
7 | CCCCCOC(=O)c1ccccc1C(=O)OCCCCC | inactive | 
8 | O=[N+]([O-])c1ccccc1 | inactive | 
9 | CCOP(=S)(OCC)SCCSCC | inactive | 
10 | C#CCN(C)[C@H](C)Cc1ccccc1 | inactive | 
11 | O=[N+]([O-])c1ccc([As](=O)(O)O)cc1 | inactive | 
12 | C1CN2CCN1CC2 | inactive | 
13 | NCCc1ccc(O)cc1 | inactive | 
14 | CC(C)NC(=O)N1CC(=O)N(c2cc(Cl)cc(Cl)c2)C1=O | inactive | 
15 | Cc1ccc([N+](=O)[O-])cc1C |  | 5.81%
16 | CCCN(CCC)c1c([N+](=O)[O-])cc(C(F)(F)F)cc1[N+](=O)[O-] | inactive | 
17 | CCCN(CCC)N=O | inactive | 
18 | Clc1cccc(Cl)c1Cl | inactive | 

Row | SMILES | outcome | viability change, negative = cytotoxic
19 | CCN(CC)CCO | inactive | 
20 | CN(C)N=O | inactive | 
21 | Nc1ccccc1C(=O)O | inactive | 
22 | ClCCBr | inactive | 
23 | BrCCBr | inactive | 
24 | COC(=O)NS(=O)(=O)c1ccc(N)cc1 | inactive | 
25 | CC(Br)C(=O)O (configuration not stated) | inactive | 
26 | CCN(CC)c1ccccc1 | inactive | 
27 | CCOP(=S)(OCC)Oc1cnc2ccccc2n1 | inactive | 
28 | CN(C)CCO | inactive | 
29 | O=C1CCCN1 | inactive | 
30 | CCC12COCN1COC2 | inactive | 
31 | CCNc1nc(NC(C)C)nc(SC)n1 | inactive | 
32 | O=Cc1cccc(Oc2ccccc2)c1 | inactive | 
33 | CC1C=[C-]C=C1.[C-]#[O+].[C-]#[O+].[C-]#[O+].[Mn] | inactive | 
34 | Cc1[nH]c(=O)n(C(C)(C)C)c(=O)c1Cl | inactive | 
35 | CCCCN(CC)C(=O)SCCC | inactive | 
36 | CC(C)(C)OOC(=O)c1ccccc1 | inactive | 

test: qHTS assay for small molecule activators of the heat shock response signaling pathway - cell viability counter screen (AID 743209; active = well fitted cell-killing curve with a large enough effect in the repeat runs; note: nearly all actives have a fitted effect of over 50% in size); details: HSE-bla HeLa viability, CellTiter-Glo luminescence, 5 h; series mostly up to 62.6 µM; activity change, negative = cytotoxicity: at the top concentration
Method in brief: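 Compounds dissolved in DMSO were added to overnight-plated HSE-bla HeLa cells and left 5 h at 37 C. Cell viability was quantified by luminescence using CellTiter-Glo.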

Row | SMILES | outcome | activity change, negative = cytotoxicity
37 | COC(=O)c1ccccc1N | inactive | 
38 | Cc1ccc(N)cc1N | inactive | 
39 | Cc1cc(Cl)ccc1O | inactive | 
40 | O=c1n(Cl)c(=O)n(Cl)c(=O)n1Cl |  | 2.24%
41 | OC(O)C(Cl)(Cl)Cl | inactive | 
42 | O=NN1CCCC1 | inactive | 
43 | CCCCCOC(=O)c1ccccc1C(=O)OCCCCC | inactive | 
44 | O=[N+]([O-])c1ccccc1 | inactive | 
45 | CCOP(=S)(OCC)SCCSCC | inactive | 
46 | C#CCN(C)[C@H](C)Cc1ccccc1 | inactive | 
47 | O=[N+]([O-])c1ccc([As](=O)(O)O)cc1 | inactive | 
48 | C1CN2CCN1CC2 | inactive | 
49 | NCCc1ccc(O)cc1 | inactive | 
50 | CC(C)NC(=O)N1CC(=O)N(c2cc(Cl)cc(Cl)c2)C1=O | inactive | 
51 | Cc1ccc([N+](=O)[O-])cc1C | inactive | 
52 | CCCN(CCC)c1c([N+](=O)[O-])cc(C(F)(F)F)cc1[N+](=O)[O-] | inactive | 
53 | CCCN(CCC)N=O | inactive | 
54 | Clc1cccc(Cl)c1Cl |  | -1.58%

Row | SMILES | outcome | activity change, negative = cytotoxicity
55 | CCN(CC)CCO | inactive | 
56 | CN(C)N=O | inactive | 
57 | Nc1ccccc1C(=O)O | inactive | 
58 | ClCCBr | inactive | 
59 | BrCCBr | inactive | 
60 | COC(=O)NS(=O)(=O)c1ccc(N)cc1 | inactive | 
61 | CC(Br)C(=O)O (configuration not stated) | inactive | 
62 | CCN(CC)c1ccccc1 | inactive | 
63 | CCOP(=S)(OCC)Oc1cnc2ccccc2n1 | inactive | 
64 | CN(C)CCO | inactive | 
65 | O=C1CCCN1 | inactive | 
66 | CCC12COCN1COC2 | inactive | 
67 | CCNc1nc(NC(C)C)nc(SC)n1 | inactive | 
68 | O=Cc1cccc(Oc2ccccc2)c1 | inactive | 
69 | CC1C=[C-]C=C1.[C-]#[O+].[C-]#[O+].[C-]#[O+].[Mn] | inactive | 
70 | Cc1[nH]c(=O)n(C(C)(C)C)c(=O)c1Cl | inactive | 
71 | CCCCN(CC)C(=O)SCCC | inactive | 
72 | CC(C)(C)OOC(=O)c1ccccc1 | inactive | 
